D3 ag = agonists of human D3 dopamine receptor | P35462 | D3R DiscoveRx beta-arrestin cells, luminescence, 90 min | max activation, % | actives 0.58% (n = 410,000) | AID 652048; in the data active means max activation above about 30%; further: 0% is about no effect
Target sequence (P35462 whole entry, looked up): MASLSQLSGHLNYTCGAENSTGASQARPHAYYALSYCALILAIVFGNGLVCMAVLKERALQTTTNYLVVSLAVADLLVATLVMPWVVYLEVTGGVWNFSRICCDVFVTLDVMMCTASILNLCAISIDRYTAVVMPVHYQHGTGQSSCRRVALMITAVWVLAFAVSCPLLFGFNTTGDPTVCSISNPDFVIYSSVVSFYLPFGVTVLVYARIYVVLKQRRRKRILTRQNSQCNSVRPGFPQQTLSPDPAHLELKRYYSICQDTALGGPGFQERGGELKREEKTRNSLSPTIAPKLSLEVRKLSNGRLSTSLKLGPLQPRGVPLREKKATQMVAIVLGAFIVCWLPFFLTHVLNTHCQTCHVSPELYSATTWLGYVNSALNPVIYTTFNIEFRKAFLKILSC
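Cells at 1500/well, incubated overnight, then treated with pinned compounds (dopamine as control) for 90 min at 37 degrees C. DiscoveRx reagent added for 30 - 60 minutes at room temperature; luminescence read.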
DRD3 antagonist = blocks the human D3 dopamine receptor. P35462. D3R cells, DiscoveRx beta-arrestin luminescence, antagonist mode; active compounds read low. max response, negative = inhibition, %. actives 2.5% (n = 360,000). AID 652054; in the data active means max response below about -50%; inconclusive means no clear call, values can overlap the other calls; further: on the % scale 0 is the no-effect control and ±100 the full control effect
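Cells plated overnight at 1500 cells/well, then exposed to library compounds with dopamine controls for 90 minutes at 37 degrees C. DiscoveRx reagent added for 30–60 minutes at room temperature; luminescence read, quantitative HTS format.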
ATXN2 expr inh = inhibitors of ATXN2 expression; Potency, µM (doses to about 57 µM), for inactives: top-dose activity change, negative = inhibition, actives largely listed as inhibitors; HEK-293 ATXN2-luciferase reporter, luminescence, 24 h; AID 1745845; actives 0.72% (n = 360,000); further: potency means the concentration at half of the fitted maximal effect; on the % scale 0 is the no-effect control and ±100 the full control effect; nearly all actives have a fitted effect of over 55% in size
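qHTS (up to 57 uM final) was run with 24 h compound exposure of reporter cells at 37 °C. Each well was multiplexed: SteadyGlo luminescence measured ATXN2-luciferase expression after a fluorogenic Gly-Phe-AFC viability readout (25 uM final).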
TGFb SMAD3 inh = TGF-b pathway inhibition; Potency, µM (top dose mostly 46.1 µM), for inactives: at the top dose activity, negative = inhibition, most hits filed as inhibitors; actives 1.2% (n = 410,000); HepG2 CAGA-GFP TGF-b/SMAD3 reporter, GFP fluorescence, 18 h; TGF-beta stimulated, 500 pg/mL final; AID 588855; further: potency means the concentration at half of the fitted maximal effect; on the % scale 0 is the no-effect control and ±100 the full control effect; nearly all actives have a fitted effect of over 65% in size
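Read-out: total well GFP (ex488/em500-530) summed from mean per-cell fluorescence. Cells: HEPG2 CAGA-GFP, 1% FBS DMEM, 18 h at 37 degrees C with 500 pg/mL final TGF-beta. Unstimulated wells served as the full-inhibition control; stimulated DMSO wells = 0%.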
HepG2 tox = HepG2 cytotoxicity, counter-screen for TGF-b inhibitors | AID 588856 | actives 0.76% (n = 410,000) | HepG2 CAGA-GFP viability, ATP luminescence, 18 h | Potency, µM (titrated, usually from 46.1 µM), without a hit: top-dose activity change, negative = cytotoxicity, most hits filed as cytotoxic; further: potency means the concentration at half of the fitted maximal effect
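HepG2 CAGA-GFP cells (1000/well, DMEM with 1% FBS) received compound, then TGF-beta at 500 pg/mL final, and were incubated 18 hours at 37 degrees C. Viability was read by CellTiter-Glo luminescence. Media-only wells were set as complete cell-killing and DMSO as no toxicity.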
S2 tox = viability counter-screen for ATXN expression inhibitors | AID 651635 | actives 0.49% (n = 400,000) | Potency, µM (titrated, usually from 56.7 µM), actives largely listed as cytotoxic | S2 cells (HEK-293 line with an ATXN2-luciferase reporter) viability, CellTiter-Fluor protease fluorescence, 24 h; further: potency means the concentration at half of the fitted maximal effect; nearly all actives have a fitted effect of over 40% in size
The depositor's hits bear a star; i = inactive; ? = inconclusive; · = no result shown; ! = not active in a repeat; [ ] = remark or other dose. In the library only some 4.8% were active in any assay of this set; here they are far more common. Unless noted, the call rests on the fitted dose curve; in most records, active means well fitted curve in the direction sought with a large enough effect; inconclusive means small, poorly fitted or top-dose-only effect, or another doubt; inactive means no such curve, though single readings can be large; an effect the other way counts as inactive or inconclusive.

SMILES	D3 ag	DRD3 antagonist	ATXN2 expr inh	TGFb SMAD3 inh	HepG2 tox	S2 tox
COc1ccccc1C1CC2CCC(C1OC(C)=O)N2Cc1ccccc1 (configuration not stated)	-19	-87*	-11%	0%	-5%	i
CSc1ncc(CN2CCCC(C(=O)c3sccc3C)C2)cn1 (configuration not stated)	-19	-25	-18%	?	-13%	i
COc1ccccc1OCCCn1cc(C=O)c2ccccc21	0	9	9%[11.3 µM]	?	-12%	·
CN(C)CCCCCCN(C)C (tested in a mixture with another compound)	8	·	·	·	·	·
CC(C)OP(=O)(OC(C)C)C(NC(=O)c1ccccc1Br)C(N)=O (configuration not stated)	-7	3	14%	-1%	-30%	i
CCc1ccc(-n2c(=O)c3sc4ccccc4c3n(CC(=O)NC3CCCC3)c2=O)cc1	2	·	0%	1%	-2%	?
C[C@@H]1CN([C@@H](C)CO)C(=O)CCCn2nncc2CO[C@@H]1CN(C)C(=O)Nc1ccc(N2CCCCC2)cc1	-4	3	11%	2%	9%	i
O=C1CN=C(c2ccccc2)c2cc(Cl)ccc2N1CC1CC1	2	·	·	·	·	·
C(=NN1CCCCCC1)c1c[nH]c2ccccc12	0	-1	0%	9%	-4%	i
S=C=Nc1cccc(C2(N3CCCCC3)CCCCC2)c1	84*	12	-39%	14%	-48%	?
COc1cccc(CNCCc2c[nH]c3ccccc23)c1	-21	-54*	?	0%	-8%	i
CC1=C[C@@H]2c3cccc4[nH]cc(c34)C[C@H]2N(C)C1	54*	-22	-18%	1%	-15%	?
CC(=O)OC(C)(C)/C=C/C(=O)[C@](C)(O)[C@H]1[C@H](O)C[C@@]2(C)[C@@H]3CC=C4[C@H](C[C@H](O)C(=O)C4(C)C)[C@]3(C)C(=O)C[C@]12C	-13	-12	14µM*	2.8µM*	-82%	·
O=C1NCc2c1c1c3ccccc3[nH]c1c1[nH]c3ccccc3c21	·	·	·	?	13µM*	·
N#Cc1ccc(Cn2cc(C=O)c3ccccc32)cc1	-1	-21	?	1.4µM*	-47%	i
O=P1(Oc2ccccc2)CC=CC(COCc2ccccc2)O1 (configuration not stated)	·	·	·	-20%	7%	·
O=[N+]([O-])c1ncc[nH]1	·	·	-3%	·	·	·
O=Cc1cn(Cc2c(F)cccc2Cl)c2ccccc12	1	25	·	3.5µM*	-6%	?
c1ccc2c(CN3CCN(C4CCCCC4)CC3)c[nH]c2c1	-13	-67*	1%	-3%	-39%	i
Cc1ccc(-c2c(C)n3c4c(=O)n(C)c(=O)n(C)c4nc3n2CCO)cc1	46*	·	-15%	-6%	-1%	?
O=C(Nc1ccccc1Cl)Oc1ccc(Cl)cc1Cl	3	0	·	-14%	-18%	?
O=Cc1cn(CCCOc2ccccc2)c2ccccc12	-1	2	0%	?	-23%	i
C[C@H]1CC[C@@H]2[C@@H](C)[C@H]3C(CC4C5CC=C6CC(O[C@@H]7O[C@H](CO)C(O[C@@H]8O[C@@H](C)[C@H](O)[C@@H](O)[C@H]8O)[C@H](O)[C@H]7O[C@@H]7O[C@@H](C)[C@H](O)[C@@H](O)[C@H]7O)CC[C@]6(C)C5CC[C@@]43C)N2C1 (some centres not stated)	·	·	·	14µM*	20µM*	·
ClC1=CCC2CN(CCN3CCCCC3)CC2C1 (configuration not stated)	2	-52*	-11%	8%	-16%	?
Cc1ccc2c(c1)[C@]13CCCC[C@@H]1[C@H](C2)N(C)CC3	7	·	·	·	·	i
SMILES	D3 ag	DRD3 antagonist	ATXN2 expr inh	TGFb SMAD3 inh	HepG2 tox	S2 tox
CCOc1ccc(N=Cc2c(O)n(-c3ccc(C)c(C)c3)c(=O)[nH]c2=O)cc1	7	4	-1%	0%	5.6µM*	i
CN(C)CCn1cnc2ccccc21	17	3	3%	6%	8%	i
O=C1NCN(c2ccccc2)C12CCN(C(c1ccccc1OC(F)(F)F)c1nnnn1-c1ccc3c(c1)OCCO3)CC2 (configuration not stated)	2	0	0%	?	5%	22µM*
COC12C(COC(N)=O)C3=C(C(=O)C(C)=C(N)C3=O)N1CC1C2N1C (configuration not stated)	28	0	6.3µM*	-29%	-66%	?
OC(c1ccccc1)(c1ccccc1)C1CN2CCC1CC2 (configuration not stated)	0	-70*	4%	-6%	-10%	i
CCOC(=O)C1(c2ccccc2)CCN(CCc2ccc(N)cc2)CC1	·	·	-4%	·	·	i
Cc1ccc2oc(=O)n(CC(=O)c3ccc(F)cc3)c2c1	-2	-13	-10%	-14%	1%	i
COC1C(C)OC(OC2CC(C)(O)Cc3cc4c(c(O)c32)C(=O)c2c(O)cc3c(c2C4=O)OC2OC3(C)C(O)C(N(C)C)C2O)C(OC)C1(C)OC (configuration not stated)	6	3	?	2µM*	30%	?
O=C(OC1CCN(CCCl)CC1)C(c1ccccc1)c1ccccc1	-96	-95*	-2%	1%	-13%	i
Cc1cccc(CSc2nc3c(cc2C#N)CN(C)CC3)c1	-1	-26	2%	-21%	-2%	i
Cc1cccc(Cn2cc(C=O)c3ccccc32)c1	9	18	?	1.1µM*	-35%	i
COc1cc(C(=O)NCCSc2c(-c3ccccc3)[nH]c3ccccc23)cc(OC)c1OC	1	·	?	?	-14%	?
CCOP(=O)(OCC)c1ccc2ccc3ccccc3c(=O)c2c1	·	·	-20%	-5%	-52%	i
CC[C@@]1(O)C(=O)OCc2c1cc1n(c2=O)Cc2cc3ccccc3nc2-1	·	·	0.019µM*	-20%	-39%	·
CC(=O)Nc1cc(-c2ccc(C(=O)NC3CC3)cc2)cn2c(-c3ccc(F)c(Cl)c3)cnc12	21	66	0%	?	-7%	i
COc1ccc(CN2CCc3nc(N4CCN(c5ccc(F)cc5)CC4)ncc3C2)c(OC)c1OC	-17	·	?	?	-25%	i
O=C(c1cccc2ccccc12)C1CCCN(C2CCC2)C1 (configuration not stated)	-17	-51*	-19%	?	-29%	?
CN1CCN(c2ccc([N+](=O)[O-])c(NCc3ccco3)c2)CC1	-9	-75*	-6%	2%	-16%	i
Cc1cc(O)c(CN2CC=C(c3ccccc3)CC2)cc1C(C)C	-20	-73*	-29%	-1%	-6%	i
